# Compounds with a hit are over-represented: about 19% of the library has one in this group of screens.
# HT1080 IDH1KD tx: kills HT-1080 cells with IDH1 knockdown. hit rate 2% among 360,000. AID 686971. Potency, µM (titrated, usually from 46.1 µM), for the others: at the top dose activity, negative = toxicity, hits mostly cytotoxic. HT-1080 IDH1 knockdown viability, ATP luminescence, 48 h;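 further: potency means the concentration at half of the fitted maximal effect; 0% = DMSO wells and -100% = cell-free medium wells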
#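 % activity derives from luminescence (CellTiter-Glo), normalised to DMSO and no-cell wells. HT-1080-IDH1KD cells, 750/well, had 48 h compound exposure at 37 °C.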
# IL1B secr inh: blocks inflammasome-driven IL-1 beta release. THP-1 LPS/ATP IL-1B secretion, AlphaLISA, 16 h; hits give low values. activity change, % at 57.5 µM. hit rate 4.7% among 360,000. AID 743279; in the data active means activity change below about -50%; inconclusive means mostly about -30% to -49%
#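 THP-1 cells pretreated 1 hr with compounds (up to 57.5 uM final), then stimulated with LPS (250 ng/mL final) plus ATP (1.25 mM final); secreted IL-1B measured by AlphaLISA after 16 hr, decreased signal indicating inhibition.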
# DT40 TDP1 CPT: DT40-hTDP1 cell growth loss with CPT. chicken DT40 Tdp1-/-;hTDP1 cells + 20 nM CPT, ATP luminescence, 48 h. Potency, µM (highest dose often 46.2 µM), for inactives: top-dose activity change, negative = growth inhibition, most hits filed as inhibitors. hit rate 12% among 420,000. AID 686979; further: potency means the concentration at half of the fitted maximal effect; nearly all actives have a fitted effect of over 55% in size
#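 Chicken DT40 Tdp1-/- cells stably complemented with human TDP1 were seeded at 400 cells/well in medium containing 20 nM camptothecin, exposed to pin-transferred compounds, and grown at 37 °C for at least 48 hr. Viability was read as ATP luminescence.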
# HT1080-NT tox: kills 2HG-producing HT-1080-NT fibrosarcoma cells | HT-1080-NT fibrosarcoma viability, CellTiter-Glo ATP luminescence, 48 h | Potency, µM (titrated, usually from 46.1 µM), without a hit: at the highest dose activity, negative = less viability, most hits filed as cytotoxic | hit rate 1.6% among 360,000 | AID 686970;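 further: NT is the 2HG producing partner of a matched IDH1 knockdown line; potency means the concentration at half of the fitted maximal effect; 0% = DMSO-treated cells and -100% = media-only wells without cells; nearly all actives have a fitted effect of over 55% in size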
#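 750 cells/well, RPMI + 5% FBS; 2 h settle, compound pin-transfer, 48 h at 37 degrees C. CellTiter-Glo 10 min RT, luminescence. Normalized to DMSO and media-only wells.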
# TDP1 cell noCPT: qHTS for Inhibitors of human tyrosyl-DNA phosphodiesterase 1 (TDP1): qHTS in cells in absence of CPT. AID 686978, 2013. Potency, µM (series often up to 46.2 µM), inactives show top-dose activity change, negative = growth inhibition, actives largely listed as inhibitors. DT40 Tdp1-/- hTDP1 cells, no CPT, ATP luminescence, 48 h. hit rate 15% among 420,000; further: potency means the concentration at half of the fitted maximal effect; nearly all actives have a fitted effect of over 55% in size
#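 Growth of hTDP1-complemented DT40 Tdp1-knockout cells is measured by ATP luminescence after at least 48 hr compound exposure at 37 °C, with DMSO substituting for the 20 nM CPT used in the parallel screen.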
# Numbers without * were called inactive; ? = inconclusive; . = not tested or not shown; [ ] = dose if it differs, or a comment. Unless noted, the call rests on the fitted dose curve; in most records, active means well fitted curve in the direction sought with a large enough effect; inconclusive means small, poorly fitted or top-dose-only effect, or another doubt; inactive means no such curve, though single readings can be large; an effect the other way counts as inactive or inconclusive. Unless noted, on the % scale 0 is the no-effect control and ±100 the full control effect.
SMILES,HT1080 IDH1KD tx,IL1B secr inh,DT40 TDP1 CPT,HT1080-NT tox,TDP1 cell noCPT
CN(CC(=O)Nc1cccc(F)c1)C(=O)C1CC(=O)N(Cc2ccccc2)C1 (configuration not stated),6%,6,-7%,7%,18%
O=C(CNC(=O)c1ccc(Br)o1)NC1CCCCC1,4%,-6,5%,2%,15%
CCOc1ccccc1NC(=O)C(=O)CC(=O)c1cccc(OC)c1,?,18,?,?,?
Cc1cccc(N2C(=O)c3cccc4c(N5CCCCC5)c([N+](=O)[O-])cc(c34)C2=O)c1C,-5%,0,?,-4%,?
C/C(=N\NC(=O)c1cccc(Cl)c1)C1C(=O)c2ccccc2C1=O,8.2µM*,0,0.92µM*,13µM*,0.82µM*
CN1/C(=C\C(=O)COC(=O)c2ccc(O)cc2)C(C)(C)c2ccccc21,3%,3,15µM*,-14%,16µM*
Cc1ccc(S(=O)(=O)N(CCC#N)C2CCCCC2)c2nsnc12,-2%,0,16µM*,4%,18µM*
Cc1ccc(NC(=O)c2ccc(NCCc3ccccc3)c([N+](=O)[O-])c2)cc1F,4%,3,?,-2%,?
CCN(c1ccccc1)S(=O)(=O)c1ccc(Oc2ccc([N+](=O)[O-])cc2)nc1,-19%,-14,?,-3%,?
COc1ccc(NC(=O)c2cc(-c3ccccc3)oc2C)cc1,7%,0,-17%,2%,?
CCn1c(/C=C/c2ccc(O)c(O)c2)nc2ccccc2c1=O,-24%,-19,?,-22%,6.5µM*
COc1ccccc1C1c2ccc3ccccc3c2Oc2ncn(CCCO)c(=N)c21 (configuration not stated),23µM*,-97*,23µM*,21µM*,23µM*
NS(=O)(=O)c1ccc(CCNC(=O)Cc2ccc(S(=O)(=O)N3CCOCC3)s2)cc1,7%,3,0%,0%,-7%
CCOc1ccc(NC(=O)N2CCN(c3ccc(Cl)c(Cl)c3)CC2)cc1,.,.,?,.,1.3µM*
O=C(CSc1nnnn1-c1ccc(Cl)cc1)Nc1cccnc1Cl,21%,8,23µM*,4%,?
COc1cc(C=O)ccc1OCC(=O)Nc1ccccc1N1CCOCC1,2%,-13,?,-1%,?
CCN(CC)c1ccc(NC(=O)c2ccccc2F)cc1,16µM*,16,?,?,23µM*
COc1ccc(OC)c(S(=O)(=O)N2CCN(CC(O)COc3ccc(C#N)cc3)CC2)c1 (configuration not stated),-1%,0,?,-6%,23µM*
C[C@@H]1CN([C@H](C)CO)C(=O)c2c(c3ccccc3n2C)-c2ccccc2CO[C@H]1CN(C)Cc1ccc(C(F)(F)F)cc1,18µM*,?,?,?,21µM*
Nc1nc(-c2ccccc2)nc2sc3c(c12)CCCC3,-10%,-25,-9%,-4%,-18%
CC(=O)c1ccc(NC(=O)Cn2c(=O)oc3cc(S(=O)(=O)N4CCCCC4)ccc32)cc1,.,.,-16%,.,-23%
CCCN(CC(=O)Nc1ccccc1C)C(=O)c1ccc(=O)n(Cc2ccccc2)n1,-8%,-87*,7%,5%,-8%
NC(=O)COc1ccc(-c2noc(COc3ccccc3[N+](=O)[O-])n2)cc1,6%,-2,-13%,1%,-15%
Cc1ccc(C)c(NC(=O)Cn2c(=O)n(CCC(C)C)c(=O)c3cccnc32)c1,.,.,-9%,.,-15%
